Screening results as filed in PubChem.
IL1B cytotox – toxic to HUVEC cells under IL-1B stimulation; AID 845; hit rate 0.41% among 94,000; HUVEC cell count loss, Hoechst imaging, IL-1B stimulated; cell count reduction, % at 2 µM;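 active = cell count reduction more than 3 SD above the screen-wide mean, cut at about 70% in these data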;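 note: normalized per plate to untreated control cells as the no-loss baseline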
TNFa cytotox – toxic to HUVEC cells under TNF alpha stimulation; AID 848; HUVEC TNFalpha-stimulated, Hoechst cell count, imaging; cell count reduction, % at 2 µM; hit rate 0.17% among 93,000;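 active = cell count reduction exceeding the screen mean by over 5 SD, scaled to untreated wells per plate, cut at about 78% in these data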;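 note: cells counted after 24 h of TNF alpha exposure following the 1 h pretreatment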
IL1B NFkB pot – enhances IL-1B driven NFkB nuclear translocation; HUVEC IL-1B NFkB p65 nuclear translocation imaging; activation, % at 2 µM; hit rate 0.3% among 94,000; AID 819;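 active = activation above 40%, about the mean plus 3 SD, also judged a hit on visual image review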;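 note: percent activation is computed from the nuclear over cytoplasmic p65 intensity ratio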
VCAM1 TNFa inh – reduces TNF alpha induced VCAM1 expression in HUVEC. HUVEC TNFa-induced VCAM-1 immunofluorescence, high-content imaging. inhibition, % at 2 µM. hit rate 0.48% among 95,000;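 active = inhibition above the batch mean plus 3 SD, with images confirmed as a hit by eye, cut at about 37% in these data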;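 note: 0% = TNF-stimulated DMSO wells and 100% = unstimulated control wells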
NFkB transloc inh – blocks IL-1B driven NFkB nuclear translocation in HUVEC cells. HUVEC IL-1B NFkB p65 nuclear translocation imaging. inhibition, % at 2 µM. hit rate 0.43% among 94,000;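 active = inhibition above about 30% together with a positive call from visual inspection of the well image, limit read from the data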;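 note: nuclear over cytoplasmic p65 intensity ratio measured by imaging; 0% = IL-1B stimulated DMSO wells and 100% = unstimulated DMSO wells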
Numbers without * were called inactive. An excerpt weighted towards active compounds, which were near 1.5% of everything screened.

How did CCCCC(=O)Nc1ccc(C(=O)NNC(=O)c2ccccc2Br)cc1 do in these assays?
IL1B cytotox: 11; TNFa cytotox: -16; IL1B NFkB pot: -1; VCAM1 TNFa inh: -20; NFkB transloc inh: 1

Results for COC(=O)c1[nH]c2cc(OC)ccc2c1NC(=O)CN1CCC(C(N)=O)(N2CCCCC2)CC1 ?
IL1B cytotox: -5; TNFa cytotox: -15; IL1B NFkB pot: 8; VCAM1 TNFa inh: 50*; NFkB transloc inh: -8

What do the screens show for `Cc1cc(C)n(-c2nc3ccccc3[nH]c2=O)n1`?
IL1B cytotox: 87*; TNFa cytotox: -19; IL1B NFkB pot: 3; VCAM1 TNFa inh: -16; NFkB transloc inh: -3

What do the screens show for `O=C(Nc1ccc(Cn2cccn2)cc1)c1ccc(COc2ccc(Br)cc2)cc1`?
IL1B cytotox: -1; TNFa cytotox: 8; IL1B NFkB pot: 12; VCAM1 TNFa inh: -5; NFkB transloc inh: -12

How did C=CCn1c(SCC(=O)NC2CCCCC2)nnc1C(C)NC(=O)c1cccs1 (stereo unspecified) do in these assays?
IL1B cytotox: -54; TNFa cytotox: -17; IL1B NFkB pot: 13; VCAM1 TNFa inh: -15; NFkB transloc inh: -13

Results for CCOC(=O)CCc1c(C)c2c(C)nn(-c3ccccc3)c2[nH]c1=O ?
IL1B cytotox: -38; TNFa cytotox: -29; IL1B NFkB pot: -32; VCAM1 TNFa inh: 10; NFkB transloc inh: 32*

What do the screens show for `O=C(CSc1nc(-c2ccccc2)cs1)NCc1ccco1`?
IL1B cytotox: -16; TNFa cytotox: -3; IL1B NFkB pot: -50; VCAM1 TNFa inh: 2; NFkB transloc inh: 50*

What do the screens show for `O=S(=O)(Nc1ccc(-n2cccc2)cc1)c1ccccc1`?
IL1B cytotox: -25; TNFa cytotox: 26; IL1B NFkB pot: -1; VCAM1 TNFa inh: 40*; NFkB transloc inh: 1

Results for CCOC(=O)C(C(=O)Nc1cccc(C)c1)C1CCCCC1 (stereo unspecified) ?
IL1B cytotox: 9; TNFa cytotox: -13; IL1B NFkB pot: 3; VCAM1 TNFa inh: 2; NFkB transloc inh: -3

What do the screens show for `CCC(=O)Nc1sc2c(c1C#N)CC(C)(C)NC2(C)C`?
IL1B cytotox: -25; TNFa cytotox: 23; IL1B NFkB pot: 32; VCAM1 TNFa inh: 5; NFkB transloc inh: -32

What do the screens show for `O=C(c1cc2ccccc2oc1=O)N(Cc1cccs1)Cc1ccccc1Cl`?
IL1B cytotox: 94*; TNFa cytotox: -4; IL1B NFkB pot: 3; VCAM1 TNFa inh: 10; NFkB transloc inh: -3

What do the screens show for `CCOC(=O)c1c(C)[nH]c(C(=O)OCC(=O)Nc2cc(C)ccc2OC)c1C`?
IL1B cytotox: 2; TNFa cytotox: -8; IL1B NFkB pot: -12; VCAM1 TNFa inh: 1; NFkB transloc inh: 12

Results for c1ccc(-c2nnc(-c3cccc(-c4nnc(-c5ccccc5)o4)c3)o2)cc1 ?
IL1B cytotox: 11; TNFa cytotox: -23; IL1B NFkB pot: -9; VCAM1 TNFa inh: -14; NFkB transloc inh: 9

How did O=C(NCc1ccncc1)C1CCN(S(=O)(=O)Cc2ccccc2)CC1 do in these assays?
IL1B cytotox: 3; TNFa cytotox: -8; IL1B NFkB pot: 12; VCAM1 TNFa inh: 8; NFkB transloc inh: -12

How did Cc1ccc(C)c(NC(=S)NC(NC(=O)Cc2cccc3ccccc23)C(Cl)(Cl)Cl)c1 (stereo unspecified) do in these assays?
IL1B cytotox: 14; IL1B NFkB pot: 0; VCAM1 TNFa inh: 67*; NFkB transloc inh: 0

Results for O=C(c1ccco1)N1CCN(C(=O)N2c3ccccc3Sc3ccccc32)CC1 ?
IL1B cytotox: 37; TNFa cytotox: 73; IL1B NFkB pot: -24; VCAM1 TNFa inh: 83*; NFkB transloc inh: 24

Results for Cc1ncsc1CCSc1nc2ccccc2c(=O)n1C ?
IL1B cytotox: 80*; TNFa cytotox: -12; IL1B NFkB pot: -27; VCAM1 TNFa inh: -6; NFkB transloc inh: 28

How did O=C(COC(=O)c1cc(=O)[nH]c2ccccc12)NC(=O)NC1CCCCC1 do in these assays?
IL1B cytotox: -9; TNFa cytotox: -6; IL1B NFkB pot: 10; VCAM1 TNFa inh: 0; NFkB transloc inh: -10

Results for COc1ccc(OC(=O)CCCN2C(=O)c3ccccc3C2=O)cc1 ?
IL1B cytotox: 86*; TNFa cytotox: -9; IL1B NFkB pot: 6; VCAM1 TNFa inh: 23; NFkB transloc inh: -6

Results for COc1ccc(CC(=O)Nc2ccc(-c3noc(-c4cccc(OC)c4)n3)cc2)cc1 ?
IL1B cytotox: 13; TNFa cytotox: 10; IL1B NFkB pot: 8; VCAM1 TNFa inh: 39*; NFkB transloc inh: -8

Results for CC1CCc2c(sc3ncn4c(SCC(=O)NCc5ccco5)nnc4c23)C1 (stereo unspecified) ?
IL1B cytotox: -16; TNFa cytotox: -31; IL1B NFkB pot: 169*; VCAM1 TNFa inh: 10; NFkB transloc inh: -169

How did CCOC(=O)c1ccccc1NC(=O)N1CCn2c(C)ccc2C1CC (stereo unspecified) do in these assays?
IL1B cytotox: -14; TNFa cytotox: -7; IL1B NFkB pot: -1; VCAM1 TNFa inh: 12; NFkB transloc inh: 1

How did C/C(=N\NC(=S)NC(C)C)c1ccc(-n2ccnc2)cc1 do in these assays?
IL1B cytotox: 12; TNFa cytotox: -19; IL1B NFkB pot: 2; VCAM1 TNFa inh: 3; NFkB transloc inh: -2

How did Cc1cccc(N(C)S(=O)(=O)c2ccc3[nH]cc(C(=O)N4CCOCC4)c(=O)c3c2)c1 do in these assays?
IL1B cytotox: 14; TNFa cytotox: -14; IL1B NFkB pot: -1; VCAM1 TNFa inh: 9; NFkB transloc inh: 1

What do the screens show for `O=C(CNCCC1=CCCCC1)Nc1ccccc1N1CCCCC1`?
IL1B cytotox: 2; TNFa cytotox: -9; IL1B NFkB pot: 12; VCAM1 TNFa inh: 11; NFkB transloc inh: -12

What do the screens show for `CCCCOCCCNC(=O)c1cccs1`?
IL1B cytotox: -47; TNFa cytotox: -77; IL1B NFkB pot: -2; VCAM1 TNFa inh: 90*; NFkB transloc inh: 2

What do the screens show for `Cc1ccc2nc(/C(C#N)=C\c3ccc([N+](=O)[O-])o3)[nH]c2c1`?
IL1B cytotox: -36; TNFa cytotox: -4; IL1B NFkB pot: -37; VCAM1 TNFa inh: 23; NFkB transloc inh: 38*

What do the screens show for `O=C(Nc1ccon1)c1cc(-c2ccccc2)nc2ccccc12`?
IL1B cytotox: 94*; TNFa cytotox: -11; IL1B NFkB pot: -72; VCAM1 TNFa inh: -1; NFkB transloc inh: 72*

Results for O=C(CSc1nnc(COc2ccccc2)o1)N1CCN(c2ccccc2)CC1 ?
IL1B cytotox: -9; TNFa cytotox: 0; IL1B NFkB pot: 24; VCAM1 TNFa inh: -10; NFkB transloc inh: -24

How did Cc1cc(C)n(-c2nnc(C)c(=O)[nH]2)n1 do in these assays?
IL1B cytotox: -11; TNFa cytotox: -3; IL1B NFkB pot: -4; VCAM1 TNFa inh: -11; NFkB transloc inh: 4

What do the screens show for `NC(=O)c1nn(-c2ccccc2)c(=O)cc1O`?
IL1B cytotox: -11; TNFa cytotox: 5; IL1B NFkB pot: 9; VCAM1 TNFa inh: 17; NFkB transloc inh: -9

Results for CC(NC(=O)CSc1nc2ccccc2n1CCC#N)c1ccc(F)cc1 (stereo unspecified) ?
IL1B cytotox: -93; TNFa cytotox: -6; IL1B NFkB pot: -2; VCAM1 TNFa inh: 11; NFkB transloc inh: 2

What do the screens show for `O=C(NC(=S)Nc1ccc2oc(-c3cccnc3)nc2c1)c1cccc(Cl)c1`?
IL1B cytotox: -4; TNFa cytotox: -26; IL1B NFkB pot: -1; VCAM1 TNFa inh: 3; NFkB transloc inh: 1
